JMJD2A Tudor: blocks the human JMJD2A Tudor domain. O75164. AlphaScreen JMJD2A-Tudor / H3K4me3 peptide binding. Potency, µM (highest dose often 114 µM), for inactives: top-dose activity change, negative = inhibition, usual class: inhibitors. actives 4.4% (n = 390,000). AID 504339; further: on the % scale 0 is the no-effect control and ±100 the full control effect; nearly all actives have a fitted effect of over 50% in size
Sfp PPTase inh: blocks B. subtilis Sfp PPTase activity | Biochemical Sfp PPTase activity, qHTS | AID 1490 | Q9F4F7 | Potency, µM, for the others: largest response in the series, negative = inhibition, hits mostly inhibitors | actives 3.5% (n = 310,000);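 further: the enzyme is Sfp with the accession as filed and its product quenches rhodamine fluorescence; 0% = enzyme reaction without inhibitor and -100% = no enzyme wells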
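Sfp 15 nM + cpd, 15 min RT; start w/ rhodamine-CoA 5 uM, BHQ-2-YbbR 12.5 uM (final); 50 mM Hepes pH 7.6, 10 mM MgCl2, 0.01% NP-40, 0.01% BSA; read 525/598 nm at 0 and 30 min.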
PLK1 PBD block: inhibitors of human PLK1 polo-box domain binding | P53350 | Plk1 PBD binding of FITC phosphopeptide, fluorescence polarization | Potency, µM, without a hit: max response, negative = inhibition, most hits filed as inhibitors | actives 2.8% (n = 360,000); further: series mostly up to about 57 µM; on the % scale 0 is the no-effect control and ±100 the full control effect; nearly all actives have a fitted effect of over 65% in size
BAZ2B block: inhibitors of human BAZ2B bromodomain | actives 4.4% (n = 360,000) | Q9UIF8 | AlphaScreen BAZ2B-H3K14Ac peptide displacement | Potency, µM (doses to about 114 µM), for inactives: top-dose activity change, negative = inhibition, most hits filed as inhibitors | AID 504333; further: on the % scale 0 is the no-effect control and ±100 the full control effect; nearly all actives have a fitted effect of over 60% in size
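Complex of BAZ2B and biotin-H3K14Ac (50 nM apiece) forms over 30 min at RT, then faces library compounds up to 110 uM for another 30 min; AlphaScreen beads added, 20 min dark incubation, luminescence read.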
G9a inh: blocks human histone lysine methyltransferase G9a; G9a H3K9 monomethylation, AlphaScreen, 2 h; Potency, µM (highest dose often 102 µM), for the others: at the top dose activity, negative = inhibition, actives largely listed as inhibitors; actives 8.8% (n = 350,000); AID 504332; further: on the % scale 0 is the no-effect control and ±100 the full control effect; nearly all actives have a fitted effect of over 75% in size
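AlphaScreen detection with an anti-monomethyl H3K9 antibody quantified product after a 2 h room-temperature reaction containing 500 nM biotinylated H3K9 peptide, 20 µM SAM and 20 nM enzyme, which had been preincubated 15 min with compound.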
HP1b binding inh: HP1-beta chromodomain-methylated histone interaction inhibition. Potency, µM (highest dose often 114 µM), without a hit: at the highest dose activity change, negative = inhibition, actives largely listed as inhibitors. actives 0.56% (n = 390,000). AID 540317. AlphaScreen HP1-beta / biotin-H3K9me3 peptide binding; further: nearly all actives have a fitted effect of over 70% in size
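Compound inhibition of the preformed complex between 50 nM HP1-beta and 50 nM biotinylated H3K9me3 peptide was read by AlphaScreen. Buffer was PBS pH 7.4 with 0.01% Tween-20. Incubations ran 30 min at room temperature, with 10 ug/mL donor/acceptor beads.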
An asterisk follows results filed as active; ? = inconclusive; . = no result shown; [ ] = remark or other dose. An excerpt weighted towards active compounds, which were near 12% of everything screened. The call rests on the fitted dose curve; in most records, active means well fitted curve in the direction sought with a large enough effect; inconclusive means small, poorly fitted or top-dose-only effect, or another doubt; inactive means no such curve, though single readings can be large; an effect the other way counts as inactive or inconclusive. Potency means the concentration at half of the fitted maximal effect.

SMILES	JMJD2A Tudor	Sfp PPTase inh	PLK1 PBD block	BAZ2B block	G9a inh	HP1b binding inh
Cc1ccccc1C1N(c2nccs2)C(=O)C2CCCN21 (stereo not drawn)	2.1%	50.1µM*	-11.5%	-33.3%	?	40.0%
CN(CC(=O)NCCc1ccc(S(N)(=O)=O)cc1)Cc1ccc(Cl)cc1Cl	-31.6%	5.2%	-20.5%	7.9%	15.3%	8.9%
CCSc1nc2sc3c(c2c(=O)[nH]1)CCCC3	4.6%	9.3%	-5.6%	-2.1%	0.7%[59 µM]	20.4%
Cc1sc2ncnc(SCC(=O)NCC(C)C)c2c1C	-8.6%	10.1%	-8.8%	2.4%	-26.0%[59 µM]	47.3%
O=C(NCc1ccncc1)c1ccc(NS(=O)(=O)c2ccccc2)cc1	-5.8%	.	2.2%	.	.	29.5%
CCc1nc(N2CCCC(C)C2)c2oc3ccccc3c2n1 (stereo not drawn)	20µM*	44.7µM*	15µM*	56.9%	?	63.2%
O=C(NNc1nc(-c2ccc(F)cc2)cs1)c1ccccc1	-18.9%	50.1µM*	?	-17.3%	22.4µM*	?
CCc1cccc(C)c1Nc1nn2c(=O)c3ccccc3nc2s1	-20.3%	.	.	0.5%	7.08µM*	?
CC(C)CCNC(=O)C1CCN(S(=O)(=O)c2ccc3nc4c(c(C(=O)O)c3c2)CCCCC4)CC1	-4.8%	20.4%	-8.2%	-20.3%	-8.6%	30.6%
CC(C)C[C@@H]1CN(CCCC[C@H]2CNC(=O)C(=O)N2CCC2CCCCC2)C(=O)C(=O)N1CC1CCCCC1	.	.	-4.6%	.	.	.
Cc1c(C(=O)O)cccc1-c1ccc(/C=N/Nc2ccc(Br)cc2)o1	?	?	?	50.1µM*	10µM*	-12.8%
CN=c1scc(C)n1/N=C/c1ccc(O)cc1O	?	1.9%	-8.9%	39.8µM*	-9.4%[59 µM]	-38.3%
COc1ccc(N2CCN(c3ccc(C(=O)O)cc3[N+](=O)[O-])CC2)cc1	-33.3%	-4.6%	-17.2%	?	40.9%[0.501 µM]	49.3%
N#C/C(=C\c1cccnc1)C(=O)Nc1cccc2ccccc12	-26.2%	?	?	3.4%	50.1µM*	2.6%
O=C(c1cn(-c2ccccc2)nc1-c1cccnc1)N1CCN(S(=O)(=O)c2cccc(F)c2)CC1	-20.9%	.	-9.6%	-20.1%	-41.0%[12.7 µM]	39.5%
CCN=C1S/C(=C\c2cn(CC(=O)NCc3ccco3)c3ccccc23)C(=O)N1CC	-8.5%	?	10.4%	-2.9%	8.8%[59 µM]	-3.4%
CSc1ccc(C(=S)N2CCN(CCO)CC2)cc1	-8.4%	8.91µM*	26.7µM*	4.9%	10µM*	-15.6%
Nc1nnc(COc2cccc(C(F)(F)F)c2)s1	-4.5%	1.2%	-25.6%	2.9%	2.8%	8.2%
CC(C)Oc1ccc(OCCSc2nc3ccccc3n2CC(=O)O)cc1	-14.6%	-1.2%	-10.7%	-28.7%	50.1µM*	13.5%
CN=c1scc(C)n1/N=C/c1ccc(O)cc1	-25.3%	-4.8%	-0.9%	?	?	-0.9%
CNC(=S)Nc1cc(S(=O)(=O)Nc2cc(Cl)ccc2Cl)ccc1N1CCCC1	?	-9.0%	?	-38.2%	50.1µM*	-8.1%
COc1ccc([C@H]2[C@H](C(=O)OC(C)(C)C)N3N=Cc4ccccc4C3C23C(=O)c2ccccc2C3=O)c(OC)c1 (stereo partly drawn)	?	-9.2%	-24.9%	?	?	-16.0%
O=C(Nc1ncc(S(=O)(=O)c2ccc([N+](=O)[O-])cc2)s1)c1cccnc1	-22.6%	4.9%	-29.3%	-28.9%	50.1µM*	0.4%
COc1cc(C)c(CN2CCC(Cc3ccccc3)CC2)cc1C	28.2µM*	-23.9%	-11.3%	56.2µM*	.	-18.6%
Cc1nc2ccn(Cc3ccco3)c(=O)c2cc1C(=O)NCc1ccc(Cl)cc1	-18.3%	.	.	-22.2%	-0.6%[59 µM]	18.9%
SMILES	JMJD2A Tudor	Sfp PPTase inh	PLK1 PBD block	BAZ2B block	G9a inh	HP1b binding inh
CC1CCC2(CC1)NC(=O)N(CC(=O)Nc1sc3c(c1C(N)=O)CCC3)C2=O (stereo not drawn)	?	?	-29.5%	50.1µM*	50.1µM*	7.0%
O=C(c1ccccc1)[C@@H]1[C@@H](C(=O)c2ccc(F)cc2)[C@@]2(C(=O)Nc3ccccc32)[C@H]2c3ccccc3C=CN12	-30.5%	-17.4%	-15.0%	-35.7%	12.6µM*	23.3%
CC(=O)N(C(C)=O)c1nc2nc(C)cc(C)n2n1	?	-19.5%	?	56.2µM*	?	-21.6%
Cn1cnnc1SCC(=O)Nc1sc2c(c1C(N)=O)CCC2	63.1µM*	?	26.7µM*	50.1µM*	?	?
C/[N+]([O-])=C/c1c(OCc2ccccc2)ccc2ccccc12	-5.7%	10.2%	-11.5%	-15.4%	4.2%	25.9%
CNc1cccnc1C=NNC(N)=S	79.4µM*	.	-10.0%	.	.	27.8%
C#CCOCCOCCOCCNc1nc(N2CCN(C(=O)[C@H](CCCCN)n3cc(CN)nn3)CC2)nc(N2CCN(C(=O)[C@H](CCCCN)n3cc([C@@H](N)CC(N)=O)nn3)CC2)n1	35.5µM*	.	-2.3%	.	.	13.2%
COc1ccc(C(=O)Nc2nnc(S(=O)(=O)N(C)c3ccc(C)cc3)s2)cc1	-2.0%	.	.	?	-8.5%[59 µM]	49.0%
O=C(CSc1ccc(Cl)cc1)NCC1CCCO1 (stereo not drawn)	4.3%	13.3%	1.4%	5.0%	-1.3%	24.9%
CCOC(=O)Cn1c(=O)n(CC2CCCO2)c2nc(-c3ccccc3)nc(C(N)=O)c21 (stereo not drawn)	-5.1%	.	.	-1.9%	-0.9%[59 µM]	22.5%[57 µM]
CCCCc1cc(=O)oc2cc(OCc3nn[nH]n3)ccc12	-1.4%	-7.5%	-0.6%	-0.9%	56.2µM*	18.0%
Nc1cc2c([N+](=O)[O-])cccc2o1	-22.2%	6.4%	-11.2%	56.2µM*	2.9%[2.33 µM]	-24.1%
COc1ccc(-c2cn3c(n2)sc2cc(C(=O)Nc4ccc(F)cc4Cl)ccc23)cc1	0.7%	.	.	-0.6%	7.6%[59 µM]	57.4%
Cc1ccsc1C(=O)NNC(=O)Nc1ccc(Cl)c(Cl)c1	3.1%[11.4 µM]	-11.8%	?	3.4%	14.8%[59 µM]	-16.8%
COc1ccc(C(=O)NC(=S)Nc2cccc3cc(O)ccc23)cc1OC	-30.6%	?	?	?	.	-22.3%
COc1ccc(NS(=O)(=O)c2cc(NC(=O)C3CCCO3)ccc2N2CCCC2)cc1 (stereo not drawn)	-23.4%	4.6%	-6.0%	-22.6%	25.1µM*	28.1%
